The panel holds about 83,000 compounds, 20% with a hit somewhere; the sample as a whole holds those more often.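 Cells were grown in 96-well plates and exposed to the test compound at a single concentration for 48 hours; results are reported as percent growth, with values below 10 considered active.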 Active and inactive are the calls of the source.
Legend:
Assay in all cases: NCI-60 one-dose screen, 48 h (100 = growth as untreated, 0 = no growth, -100 = all killed)
Settings in all cases: 10 µM unless noted
[1] = test system: SN12C renal
[2] = test system: UO-31 renal
[3] = test system: TK-10 renal
[4] = test system: ACHN renal
[5] = test system: CAKI-1 renal
[6] = test system: A498 renal
[7] = test system: CCRF-CEM leukemia
[8] = test system: MOLT-4 leukemia
[9] = test system: EKVX NSCLC

Measured: growth

S=c1nc(-c2ccccn2)c(-c2ccccn2)n[nH]1
inactive: [1] 118% | [2] 81.1% | [3] 98.6% | [4] 109% | [5] 110% | [6] 119% | [7] 97.2% | [8] 87.7%

Cc1ccc(NC(=O)c2ccccc2Cl)cc1
inactive: [1] 101% | [2] 97% | [3] 115% | [4] 103% | [6] 79.2% | [7] 85% | [8] 87.8%

CC(C)c1ccccc1NC(=O)N1CCC(C(C)C)CC1
inactive: [1] 106% | [2] 85.6% | [3] 127% | [5] 92.3% | [6] 99.3% | [7] 101% | [8] 90.8%

Cc1ccc(C)c(CN(C)C)c1O
inactive: [9] 98.1% | [1] 115% | [3] 105% | [4] 114% | [5] 114% | [6] 94.2% | [7] 135% | [8] 124%

From PubChem BioAssay (NCI)
